Screens (PubChem BioAssay)
Pf growth 96h = Primary qHTS for delayed death inhibitors of the malarial parasite plastid, 96 hour incubation | P. falciparum luciferase reporter growth, 96 h | Potency, µM (highest dose often 28.7 µM), actives largely listed as inhibitors | 320,000 tested, 6.9% active
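Parasite growth measured via integrated firefly luciferase reporter in P. falciparum. Infected erythrocytes at 2% hematocrit, 0.05% parasitemia final were treated 96 hours at 37 C under 5% CO2, and luminescence was read.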
Pf growth 48h = Primary qHTS for delayed death inhibitors of the malarial parasite plastid, 48 hour incubation. 310,000 tested, 5.9% active. P. falciparum luciferase growth in erythrocytes, 48 h. Potency, µM (doses to about 28.7 µM), actives largely listed as inhibitors. AID 504832, 2011
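Luciferase-expressing P. falciparum in infected erythrocytes (2% hematocrit, 0.1% parasitemia final) in RPMI 1640/0.5% Albumax were exposed to compound for 48 hours at 37 C, 5% CO2; growth read as luminescence.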
Cycloheximide cs = Cycloheximide Counterscreen for Small Molecule Inhibitors of Shiga Toxin; cell reporter, cycloheximide protein synthesis inhibition counterscreen; max response, %; 300,000 tested, 12% active; in the data active means max response mostly above about 13%, no sharp cut-off; inactive means mostly below about 14%; further: read at 38.3 µM for the half of the compounds with a filed dose
Shiga inhibitor = A qHTS for Small Molecule Inhibitors of Shiga Toxin | inhibition, % at 38.7 µM | Vero cells, Shiga toxin protein synthesis inhibition reporter | AID 2315, 2010 | 290,000 tested, 9.2% active; in the data active means inhibition mostly above about 28%, no sharp cut-off; inactive means mostly below about 43%
Numbers stand for hits; – = inactive; ? = inconclusive; · = no result given; [ ] = dose if it differs, or a comment. The list is not random: actives were taken first. Their share in the collection is about 21%. Unless noted, the call rests on the fitted dose curve; in most records, active means well fitted inhibition curve with a large enough effect; inconclusive means small, poorly fitted or top-dose-only effect, or another doubt; inactive means no such curve, though single readings can be large or run the other way.

SMILES	Pf growth 96h	Pf growth 48h	Cycloheximide cs	Shiga inhibitor
COc1cccc(NC(=O)c2ccc(OC(F)(F)F)cc2)c1	–	–	·	·
CCCN1C(=O)c2ccc(C(=O)NC3=NCCS3)cc2C1=O	–	–	15	–
CCCC(C)NC(=O)c1ccc(F)cc1 (stereo not drawn)	–	–	26.8	50.5
CCN(CC(=O)NCc1ccc(F)cc1)C(=O)C1CCN(C(=O)Nc2ccccc2)CC1	·	–	13.1	–
Cc1ccc2nc(/N=C(\N)NC(=O)N3c4ccccc4Sc4ccccc43)nc(C)c2c1	–	–	–	–
COC(=O)C1=C(c2ccc(F)cc2F)C[C@@H]2CC[C@H]1N2C(=O)N1CCCC1	–	?	·	·
CCN(CC)c1ccc(CNc2nc3ccccc3n2C)cc1	–	–	–	44
O=C(O)CC/C(=C\c1ccc2c(c1)OCO2)c1nc2ccccc2s1	–	–	34	–
Cc1ccc(-c2onc3ccc(C(=O)O)cc23)cc1	–	–	91.6	179.7
N#C/C(=C\Nc1ccc2c(c1)OCCO2)c1nc2ccccc2[nH]1	·	?	60	–
CCN(CC)S(=O)(=O)c1ccc(C(=O)NC2=NCCS2)cc1	–	–	–	–
c1ccc(-c2nc(NCCCn3ccnc3)c3ccccc3n2)cc1	8.3µM	3.7µM	–	–
CC1(C)Cc2cccc(OCC(=O)N3CCN(c4cccc(Cl)c4)CC3)c2O1	?	4.7µM	·	·
O=C(c1cc(Br)c(Br)s1)N1CCOCC1	–	–	·	·
CCCCNC(=S)N=Nc1c(O)[nH]c2ccccc12	9.28µM	?	–	118.3
COc1ccc(C(C)=O)cc1CSc1ccccn1	–	?	–	–
Nc1c(C(=O)Nc2ccc3c(c2)OCCO3)nnn1Cc1cccc(F)c1	–	–	·	·
COc1ccc(NC(=O)c2[nH]c(C)c(C(C)=O)c2C)cc1	–	–	42	79
N#CCC(=O)Nc1ncc(Cc2ccccc2Cl)s1	–[1.15 µM]	?	–	–
CC(=O)c1cccc(NC(=O)NCc2cccs2)c1	–	–	–	–
CC1c2ccccc2N(NC(=O)Cc2ccccc2)C1C (stereo not drawn)	–	–	–	–
O=C(CSCc1ccccc1)Nc1nccs1	–	–	18	–
Cc1onc(-c2c(F)cccc2Cl)c1C(=O)O/N=C(\N)c1ccc([N+](=O)[O-])o1	11.7µM	8.28µM	–	36.4
CC(C)Oc1ccc(C(=O)Nc2ccc(N3CCN(C(=O)c4ccco4)CC3)cc2)cc1	?	?	–	–
Cc1cc(NCCCn2ccnc2)n2nc(C)c(-c3ccc(Cl)cc3)c2n1	–	·	26	–
SMILES	Pf growth 96h	Pf growth 48h	Cycloheximide cs	Shiga inhibitor
Cc1ccc(S(=O)(=O)N2CCOCC2)cc1NC(=O)CNC1CCCC1	–	–	–	–
CCOC(=O)/C=C/C(=O)N1CCc2ccccc21	–	–	–	–
O=C(NCCCN1CCCC1=O)c1cc(-c2ccc3c(c2)OCO3)nc2ccccc12	–	–	–	–
CC(C)c1ccc2[nH]c(O)c(N=NC(=S)NCCc3ccccc3)c2c1	9.28µM	?	–	–
CN(C)C(CNC(=O)c1cccs1)c1ccco1 (stereo not drawn)	–	–	·	·
CCc1ccc(CC(=S)N2CCOCC2)cc1	?	–	26	62
CCCc1cc(=O)oc2cc(OCC(=O)NCCCn3ccnc3)c(Cl)cc12	–	–	–	–
CC(=O)c1cccc(NC(=O)c2ccc(C)o2)c1	?	–	25.7	–
C#CCN1C(=O)S/C(=C/C=C/c2ccc(N(C)C)cc2)C1=O	?	–	47.1	115.6
CC(C)N(Cc1nccn1C)C(=O)CC1C(=O)NCCN1Cc1ccc(F)c(F)c1 (stereo not drawn)	–	–	–	–
COc1ccc2[nH]cc(CCNC(=O)c3ccc4ccccc4n3)c2c1	–	–	–	–
CCc1c(C(=O)Nc2ccc(OC)cc2)[nH]c(C)c1C(C)=O	–	?	21	29
Cc1cccc(N(CC(=O)NCc2ccco2)C(=O)CCC(=O)Nc2ccccn2)c1C	1.9µM	–	–	–
CCN(Cc1ccccc1)C(=O)c1cc2c(=O)oc3ccc(C)cc3c2s1	4.65µM	·	–	–
Cc1cc(NCCN2CCOCC2)n2nc(C)c(-c3ccc(Cl)cc3)c2n1	?	–	–	–
CNC(=O)c1ccc(NC(=O)CC2SC(N3CCCC3)=NC2=O)cc1 (stereo not drawn)	?	–	·	·
CCOC(=O)c1nc(NCCc2ccccc2)sc1C	–	–	52.7	132.6
CCOC(=O)Cn1c(=O)c2c(nc(N3CCCCC3)n2Cc2ccccc2)n(C)c1=O	?	5.22µM	–	–
O=C(O)COc1ccc2ccccc2c1	·	·	–	–
NC(=O)c1cc(S(=O)(=O)NCc2ccc(Br)cc2)cs1	–	?	–	–
COc1cc(NC(=O)NC2Cc3ccccc3C2)cc(OC)c1	?	?	20.5	52.8
CC(=O)c1c(C)[nH]c(C(=O)Nc2cccc(C)n2)c1C	–	–	30	59
NNC(=S)NCc1ccccc1	9.28µM	?	–	–
CCCc1c(C)nc2c(OC)cccc2c1SCC(=O)O	–	?	–	–
O=C(COC(=O)C1CCC1)NCc1ccc(F)cc1	–	–	·	·
SMILES	Pf growth 96h	Pf growth 48h	Cycloheximide cs	Shiga inhibitor
Cn1nc(-c2ccccn2)nc2c(=O)n(C)c(=O)nc1-2	2.9µM	2.9µM	–	–
Cc1cccc(NC(=O)c2cn(-c3ccccc3)nc2-c2ccccc2)c1	13.1µM	–	13.3	–
COC(=O)c1ccc(NC(=O)c2cn(-c3ccccc3)nc2-c2ccncc2)cc1	?	11.7µM	–	–
Cn1c(=O)c2c(nc(N3CCN(Cc4ccccc4)CC3)n2CCCc2ccccc2)n(C)c1=O	6.57µM	3.7µM	–	–
COc1ccc(C(c2nnnn2Cc2ccc(F)cc2)N2CCN(c3ccc(OC)cc3)CC2)cc1 (stereo not drawn)	–	10.4µM	–	–
CCN1CCN(CC(O)COC(c2ccccc2)c2ccccc2C)CC1 (stereo not drawn)	–	–	–	–
Cc1ccc(CCN2CC(C(=O)NC(C)C)CC2=O)cc1 (stereo not drawn)	–	–[0.00184 µM]	–	–
COC(=O)C1=C(c2ccc(F)cc2F)C[C@@H]2CC[C@H]1N2C(=O)N1CCC(O)(c2ccc(Cl)cc2)CC1	?	9.28µM	·	·
